Source: PubChem (National Center for Advancing Translational Sciences (NCATS))
Compounds with a hit are over-represented: about 2.7% of the library has one in this group of screens.
GLP1R ag = GLP-1 receptor (human) agonism; actives 0.007% (n = 380,000); P43220; Potency, µM (highest dose often 45.6 µM), most hits filed as activators; HEK293 GLP-1R CRE-luciferase, luminescence, 4-6 h; cells express a hypersensitive GLP-1R form; AID 624172
Target sequence (P43220 whole entry, looked up): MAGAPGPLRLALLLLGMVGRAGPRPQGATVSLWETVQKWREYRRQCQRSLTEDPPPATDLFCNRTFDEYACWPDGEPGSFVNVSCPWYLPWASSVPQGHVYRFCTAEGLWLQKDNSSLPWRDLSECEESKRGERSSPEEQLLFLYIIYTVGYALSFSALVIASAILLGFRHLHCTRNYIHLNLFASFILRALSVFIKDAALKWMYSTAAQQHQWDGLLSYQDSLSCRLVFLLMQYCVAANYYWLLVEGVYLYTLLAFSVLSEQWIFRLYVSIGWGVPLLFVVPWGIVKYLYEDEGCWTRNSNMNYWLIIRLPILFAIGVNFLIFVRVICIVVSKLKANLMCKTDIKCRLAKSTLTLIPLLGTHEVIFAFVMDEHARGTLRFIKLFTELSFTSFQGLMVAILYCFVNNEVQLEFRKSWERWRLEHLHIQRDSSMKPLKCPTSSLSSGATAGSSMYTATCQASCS
TrxR1 substrate = substrates of rat thioredoxin reductase 1. purified TrxR1 substrate turnover, NADPH consumption readout. O89049. AID 588456. actives 0.01% (n = 390,000). Potency, µM (top dose mostly 114 µM); also: nearly all actives have a fitted effect of over 50% in size
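Rat TrxR1, dispensed at 90 nM, was prereduced with 400 uM NADPH (final) for 5 min at ~22 deg C, then incubated with compound 15 min before 400 uM selenite. A first-read NADPH fluorescence drop versus no-compound background flagged substrates.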
GLP-1R inv ag = GLP-1 receptor (human) inverse agonism; P43220; HEK293 GLP-1R CRE-luciferase, luminescence, 24 h; GLP-1R form is constitutively active; Potency, µM (series often up to 38.3 µM), actives largely listed as inhibitors; actives 1.6% (n = 410,000); AID 624417; also: nearly all actives have a fitted effect of over 55% in size
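HEK293 cells stably co-expressing constitutively active GLP-1R and a cAMP-responsive luciferase reporter were seeded in DMEM with 10% Nu serum, given compounds after 12 h, and incubated 24 h at 37 deg C. Luminescence was then read.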
GLP1R cytotox = cytotoxic in the GLP-1 receptor inverse agonist counter-screen; actives 0.13% (n = 410,000); AID 624418; HEK293 cAMP-luciferase reporter cells, luminescence, 24 h; Potency, µM (series often up to 38.3 µM), hits mostly inhibitors;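 also: loss of luciferase light is scored as toxicity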
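Compound-treated cells are incubated 24 hr at 37 deg C under 5% CO2 after a 12 hour attachment period, then luciferase detection reagent is added and luminescence is measured following 12 min at room temperature; lowered signal indicates toxicity.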
rTrxR1 inhibitor = inhibitors of rat thioredoxin reductase 1; AID 588453; O89049; actives 1% (n = 390,000); recombinant rTrxR1, NADPH fluorescence consumption, selenite substrate; Potency, µM (titrated, usually from 114 µM), usual class: inhibitors; also: nearly all actives have a fitted effect of over 65% in size
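Rat TrxR1 (90 nM in the dispensed reagent) was pre-reduced with 400 uM NADPH for 5 min at room temperature, then incubated with compound for 15 min. After 400 uM selenite was added, NADPH fluorescence (Ex 340/Em 450 nm) was followed for 8 min.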
mIDH1 inhibitor = blocks human mutant IDH1 R132H enzyme; O75874; IDH1-R132H enzyme, NADPH consumption, diaphorase/resazurin fluorescence; Potency, µM (titrated, usually from 76.6 µM), most hits filed as inhibitors; actives 0.093% (n = 390,000); AID 602179; also: nearly all actives have a fitted effect of over 65% in size
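IDH1-R132H (0.5 ug/mL dispensed) in pH 7.5 Tris buffer was preincubated 30 min with compound, then given a substrate mix of 0.016 mM NADPH and 2 mM alpha-KG for 80 min at room temperature; remaining NADPH was read by diaphorase/resazurin fluorescence.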
Resorufin autofl = counter-screen for mutant IDH1 inhibitors: fluorescence interference; 750 tested, under 10 active; inhibition of signal, % at 51.2 µM; Resorufin detection reagent fluorescence interference, cell-free; shares compounds with mIDH1 inhibitor; AID 623980
IDH1 WT = selectivity of mutant IDH1 inhibitors: human wild-type IDH1; shares compounds with mIDH1 inhibitor; WT IDH1 enzyme, NADPH diaphorase/resazurin fluorescence; Potency, µM (series often up to 115 µM), usual class: inhibitors; actives 9% (n = 750); AID 623995; also: nearly all actives have a fitted effect of over 55% in size
IDH1 R132H conf = mutant IDH1 (human) inhibition, confirmed. shares compounds with mIDH1 inhibitor. IDH1 R132H enzyme, NADPH diaphorase/resazurin fluorescence. Potency, µM (titrated, usually from 76.6 µM), actives largely listed as inhibitors. actives 83% (n = 750). AID 624002; also: nearly all actives have a fitted effect of over 50% in size
Of the large screens only hits and unclear results are named; the others gave an inactive call (follow-up assays come after a bar, where shown). Calls follow the shape of the dose curve; as a rule, active = well fitted curve in the direction sought with a large enough effect; inconclusive = small, poorly fitted or top-dose-only effect, or another doubt; inactive = no such curve, though single readings can be large; an effect the other way counts as inactive or inconclusive.

OCCN1CCN(C(c2ccccc2Cl)c2sc3nc(-c4ccco4)nn3c2O)CC1 (stereo unspecified)	none (no result: GLP1R ag)
Cc1ccc(C(=O)CC(C(=O)O)n2cncn2)cc1 (stereo unspecified)	none
CN1CC(c2ccccn2)C2(SC(=S)N(Cc3ccccc3)C2=O)C12C(=O)Nc1ccccc12 (stereo unspecified)	GLP-1R inv ag inconclusive, mIDH1 inhibitor inconclusive | Resorufin autofl inactive | IDH1 WT inactive | IDH1 R132H conf 20µM
COc1ccc(C)cc1-n1c(-c2ccc(Cl)cc2)cc2c1CC(C)(C)CC2=O	mIDH1 inhibitor inconclusive (no result: GLP1R ag) | Resorufin autofl inactive | IDH1 WT inactive | IDH1 R132H conf 14µM
Cc1ccc(S(=O)(=O)N2CCCC2C(=O)OCc2ccccc2)cc1 (stereo unspecified)	none
CCc1ccc(C2c3c(-c4cc(C)ccc4O)n[nH]c3C(=O)N2Cc2cccnc2)cc1 (stereo unspecified)	mIDH1 inhibitor 28µM (no result: GLP1R ag) | Resorufin autofl inactive | IDH1 WT inactive | IDH1 R132H conf 16µM
COc1cccc(-c2nc(SCC(=O)NC3CCCC3)c(-c3ccc(C)cc3)[nH]2)c1	GLP-1R inv ag inconclusive (no result: GLP1R ag)
O=C(O)c1[nH]c2ccccc2c1C(c1cc(Br)ccc1O)c1c(C(=O)O)[nH]c2ccccc12	mIDH1 inhibitor 41µM | Resorufin autofl inactive | IDH1 WT 71µM | IDH1 R132H conf 25µM
CCC(C)Sc1cc(C)c(C#N)c2nc3ccccc3n12 (stereo unspecified)	mIDH1 inhibitor inconclusive
C/C(=N\N(c1ccccc1)c1ccccc1)c1ccco1	GLP-1R inv ag 8.9µM
CCN(CC)c1ccc(/C=N/NC(=O)Cc2nnc(NC(=O)Nc3ccccc3)s2)cc1	GLP-1R inv ag inconclusive, mIDH1 inhibitor 4.1µM | Resorufin autofl inactive | IDH1 WT inactive | IDH1 R132H conf 6.3µM
c1ccc(N(c2ccccc2)c2nc(N3CCCC3)nc(-n3ccnc3)n2)cc1	mIDH1 inhibitor 9.3µM | Resorufin autofl inactive | IDH1 WT inactive | IDH1 R132H conf 6.3µM
CCOc1ccc(C2c3c(-c4cc(C)ccc4O)n[nH]c3C(=O)N2Cc2cccnc2)cc1OCC (stereo unspecified)	mIDH1 inhibitor inconclusive (no result: GLP1R ag) | Resorufin autofl inactive | IDH1 WT inactive | IDH1 R132H conf 35µM
Cc1ccc(-c2nnc(-c3ccccc3)c(-c3ccccc3)n2)cc1	GLP-1R inv ag inconclusive
N#Cc1ccc(/C=C2\C=Cc3ccccc32)cc1	none (no result: GLP1R ag, GLP-1R inv ag, GLP1R cytotox, mIDH1 inhibitor)
Cc1ccc(N(C(=O)c2sc(C)nc2C)C(C(=O)NCc2ccco2)c2ccccc2)cc1 (stereo unspecified)	mIDH1 inhibitor inconclusive | Resorufin autofl inactive | IDH1 WT inactive | IDH1 R132H conf 35µM
CCOc1ccc(-c2nn(CC(=O)NC3CCCCC3)c3c2cnc2ccc(C)cc23)cc1	none (no result: GLP1R ag)
CCCC(=O)C1=C(O)C(C(=O)OC)C(C)(C)CC1=Nc1ccccc1 (stereo unspecified)	GLP-1R inv ag inconclusive
Cc1ccc(-c2cc3c(n2-c2ccc(C(=O)O)cc2)CCCC3=O)cc1	mIDH1 inhibitor inconclusive | Resorufin autofl inactive | IDH1 WT inactive | IDH1 R132H conf 35µM
O=C(c1ccco1)N1CCN(c2c(-c3ccccc3)c3cc(Cl)ccc3[nH]c2=O)CC1	GLP-1R inv ag inconclusive, GLP1R cytotox inconclusive, rTrxR1 inhibitor inconclusive, mIDH1 inhibitor inconclusive | Resorufin autofl inactive | IDH1 WT inactive | IDH1 R132H conf 22µM
CCc1nc(N2CCN(C(=O)CCl)CC2)c2c3c(sc2n1)CC(C)CC3 (stereo unspecified)	GLP-1R inv ag inconclusive, GLP1R cytotox inconclusive, rTrxR1 inhibitor 22µM, mIDH1 inhibitor inconclusive | Resorufin autofl inactive | IDH1 WT 50µM | IDH1 R132H conf 10µM
O=C1C(F)=CC(COC(c2ccccc2)(c2ccccc2)c2ccccc2)OC1n1cc(F)c(=O)[nH]c1=O (stereo unspecified)	GLP-1R inv ag inconclusive, GLP1R cytotox inconclusive, mIDH1 inhibitor 26µM | Resorufin autofl inactive | IDH1 WT 50µM | IDH1 R132H conf 11µM
C=CCNC(=O)c1ccsc1N	none (no result: GLP1R ag, TrxR1 substrate, rTrxR1 inhibitor, mIDH1 inhibitor)
COc1ccc2[nH]c(C)c(C(=O)CN(C)CC(OC)OC)c2c1	rTrxR1 inhibitor inconclusive (no result: GLP1R ag, GLP-1R inv ag, GLP1R cytotox, mIDH1 inhibitor)
COc1cc2c3c(c1)C1(C(=O)N3C(C)(C)C=C2C)C(C#N)=C(N)Oc2cc(O)ccc21 (stereo unspecified)	GLP-1R inv ag inconclusive, mIDH1 inhibitor 29µM | Resorufin autofl inactive | IDH1 WT inactive | IDH1 R132H conf 16µM
Oc1ccc(N2CCN(C(c3ccc(Cl)cc3)c3nnnn3Cc3ccc(F)cc3)CC2)cc1 (stereo unspecified)	none (no result: GLP1R ag, GLP-1R inv ag, GLP1R cytotox, mIDH1 inhibitor)
Cc1ccc2nc(-c3ccc(C)c(NC(=O)COc4ccc(Br)cc4)c3)oc2c1	none (no result: GLP1R ag, GLP-1R inv ag, GLP1R cytotox, mIDH1 inhibitor)
CCOC(=O)NC1(NCC(C)C)Oc2ccccc2O1	GLP1R cytotox inconclusive, rTrxR1 inhibitor inconclusive
c1cc(-c2sc(-c3ccncc3)c(-c3ccncc3)c2-c2ccncc2)ccn1	GLP1R cytotox inconclusive, mIDH1 inhibitor inconclusive | Resorufin autofl inactive | IDH1 WT inconclusive | IDH1 R132H conf 28µM
Cc1ccc(C2=NN=C(NC(=O)CSc3nncn3C)SC2)cc1	mIDH1 inhibitor 32µM | Resorufin autofl inactive | IDH1 WT inactive | IDH1 R132H conf 45µM
Cc1cc(C)cc(N(C(=O)c2sc(C)nc2C)C(C(=O)NCc2ccco2)c2ccccc2)c1 (stereo unspecified)	mIDH1 inhibitor inconclusive | Resorufin autofl inactive | IDH1 WT inactive | IDH1 R132H conf 13µM
